Sampled rows, rich in hits. Any-hit rate of the full collection: about 2.3%.
m5-HT2A agonist: agonists of mouse serotonin 5-HT2A receptor (HTR2A); P35363; CHO-K1 mHTR2A beta-arrestin complementation, luminescence; percent of 30 µM serotonin response; activation, % at 7.6 µM; 360,000 compounds, 0.66% hits;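 active = activation above a run cutoff, the mean activation of all tested compounds plus 3 SD, cut at about 14% in these data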
B2AR ag: activates human beta-2 adrenergic receptor causing internalization; AID 504454; 340,000 compounds, 0.43% hits; P07550; response, % (no concentration beside the values); Am2.2-beta2AR cells, FAP receptor internalization, flow cytometry;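 active = response above a set limit, near 3 SD of response in nonfluorescent compounds, cut at about 42% in these data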
Granule exo inh: lytic granule exocytosis inhibition; TALL-104 LAMP-1 surface exposure, flow cytometry; cells stimulated with thapsigargin and PMA; inhibition, % at 10 µM; 360,000 compounds, 0.66% hits; AID 651702;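 active = inhibition above about 55%, limit read from the data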
ABHD5-PLIN5 inh: inhibitors of human ABHD5-perilipin-5 interaction; Q00G26+Q8WTS1; Split G. princeps luciferase complementation, luminescence, 4 h; inhibition, % at 4 µM; 360,000 compounds, 0.78% hits; AID 602281;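 active = inhibition above the mean inhibition across every tested compound plus 3 SD, cut at about 22% in these data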
NTR1 agonist: NTR1 (human) agonism. activation, % at 20 µM. P30989. 330,000 compounds, 0.17% hits. NTR1-U2OS beta-arrestin-GFP spot imaging, agonist mode;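 active = activation at or above 40% of the spot to cytoplasm intensity ratio, with at least 20 cells analyzed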
Target sequence (P30989 whole entry, looked up): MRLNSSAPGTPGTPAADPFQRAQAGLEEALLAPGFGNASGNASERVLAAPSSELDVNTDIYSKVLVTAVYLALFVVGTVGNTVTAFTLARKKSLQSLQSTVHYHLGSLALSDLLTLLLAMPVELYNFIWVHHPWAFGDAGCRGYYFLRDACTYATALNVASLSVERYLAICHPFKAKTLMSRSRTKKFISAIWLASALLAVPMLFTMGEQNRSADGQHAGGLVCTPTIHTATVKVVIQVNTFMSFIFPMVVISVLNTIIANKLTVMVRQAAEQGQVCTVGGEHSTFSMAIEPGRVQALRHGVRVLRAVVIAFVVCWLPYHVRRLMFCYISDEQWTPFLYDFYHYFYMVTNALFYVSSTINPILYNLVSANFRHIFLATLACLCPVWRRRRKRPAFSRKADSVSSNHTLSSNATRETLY
Granule exo CP1: blocks lytic granule exocytosis. shares compounds with Granule exo inh. TALL-104 cells, LAMP-1 externalization, flow cytometry; stimulated with PMA plus thapsigargin. inhibition, % at 10 µM. 1,500 compounds, 11% hits. AID 651954; in the data active = inhibition above about 60%
Large screens that a line does not name were inactive (follow-up assays come after a bar, where shown).

Cc1nc(-c2ccc(Cl)cc2)sc1C1(C)CC(c2ccccc2)=NO1 (configuration not stated)	Granule exo inh 83 | Granule exo CP1 inactive
Cc1ccc(C(=O)NCCc2ccc(S(=O)(=O)N3CCCC3)cc2)cc1	Granule exo inh 64 | Granule exo CP1 inactive
c1cc(-c2ccc(N3CCOCC3)cc2)n2ccnc2c1	none (no result: B2AR ag, NTR1 agonist)
CC(=O)Nc1ccc(Nc2nc(-c3c(C)nc4ccccn34)cs2)cc1	Granule exo inh 75 | Granule exo CP1 inactive
COc1ccccc1N(CC(=O)NCCSCc1ccccc1)S(=O)(=O)c1ccc(C)cc1	Granule exo inh 90 | Granule exo CP1 inactive
O=C(CN1CCCCC1)Nc1nc(-c2ccccc2)cs1	none
CCOc1ccccc1N(CC(=O)NC1CCCCC1)S(=O)(=O)c1ccccc1	Granule exo inh 70 | Granule exo CP1 inactive
CNc1ccc(-c2cccc(C(=O)N3CCOCC3)c2)cn1	none (no result: B2AR ag, NTR1 agonist)
CC(C)(C)NC(=O)CN1C(=O)NC(c2ccccc2)(c2ccccc2)C1=O	Granule exo inh 85 | Granule exo CP1 inactive
COc1cc(CN(C)CC2CCCN(CCc3ccccc3F)C2)cc(Cl)c1OC (configuration not stated)	Granule exo inh 56 | Granule exo CP1 inactive
CCCCC(CC)CNC(=O)C1CC=CCC1C(=O)O (configuration not stated)	none
CC(=O)N1c2ccc(S(=O)(=O)NCCC(=O)Nc3ccc(C)c(F)c3)cc2CC1C (configuration not stated)	none
COc1cc(O)c(C(CC(=O)N2CCCC(C)C2)c2cc(OC)c(OC)c(OC)c2)c(OC)c1 (configuration not stated)	Granule exo inh 58 | Granule exo CP1 inactive
CCOc1ccc(CNCCc2ccc(S(N)(=O)=O)cc2)cc1	none
COc1cc(OC)cc(C(=O)NCCC(=O)NCCc2ccc(OC)c(OC)c2)c1	none
Fc1cc(Br)ccc1COc1ccc(-c2nnco2)cc1	none
COc1cccc(Sc2nc(-c3ccccc3)ncc2S(C)(=O)=O)c1	Granule exo inh 65 | Granule exo CP1 inactive
Cc1ccc(S(=O)(=O)Nc2ccc3c(c2)C(=O)N([C@@H](C)CO)C[C@@H](C)[C@@H](CN(C)CC2CC2)OCCCC[C@@H](C)O3)cc1	none (no result: B2AR ag, NTR1 agonist)
CCCc1cc(=O)[nH]c(N2CCN(Cc3ccc4c(c3)OCO4)CC2)n1	none (no result: NTR1 agonist)
CCn1cc(C2=NOC(C(=O)Nc3cc(C)nn3-c3ccccc3)C2)c(C)n1 (configuration not stated)	none
CCOc1ccc(N(CC(=O)NCc2ccc(Cl)cc2)S(=O)(=O)c2ccccc2)cc1	Granule exo inh 77 | Granule exo CP1 inactive
COc1ccccc1Cc1c(C2CCCCC2)nc2c3ccccc3ccn12	none (no result: B2AR ag, NTR1 agonist)
Cc1csc(NC(=O)c2ccc(Cl)nc2)n1	none
COc1ccc(-n2c(=O)[nH]cc(C(=O)Nc3ccc4c(c3)OCCO4)c2=O)cc1OC	none
N#Cc1ccc(C(C(=O)NC2CCCCC2)n2c(=O)c(-c3cc4ccccc4[nH]3)nc3ccccc32)cc1 (configuration not stated)	none (no result: B2AR ag, NTR1 agonist)
COc1ccc(-c2csc(NC(=O)c3c(C)noc3C)n2)cc1F	none
CCCCn1c(N)c(N(CC(C)C)C(=O)CSCc2c(C)noc2C)c(=O)[nH]c1=O	none
Cc1cc(C)cc(N2C(=O)CC(Sc3ccccc3C(=O)O)C2=O)c1 (configuration not stated)	Granule exo inh 84 | Granule exo CP1 inactive
O=C1S/C(=C\c2ccc(N3CCOCC3)o2)C(=O)N1c1ccccc1	Granule exo inh 68 | Granule exo CP1 inactive
CCc1nnc(NC(=O)[C@@H](NS(=O)(=O)c2ccc3c(c2)OCCO3)C(C)C)s1	Granule exo inh 58 (no result: NTR1 agonist) | Granule exo CP1 inactive
CCC(C)(O)C(=O)N[C@H]1CCCN1C(=O)/C=C/c1ccccc1 (some centres not stated)	Granule exo inh 59 | Granule exo CP1 inactive
CCCCCCN1C[C@H](n2cc(-c3ccc(F)cc3)nn2)[C@@H](O)C[C@@H]1c1ccc(C)cc1	Granule exo inh 62 (no result: B2AR ag, NTR1 agonist) | Granule exo CP1 inactive
CC(c1ccon1)N(C)Cc1c(C(=O)N(C)Cc2ccccc2)nc2ccccn12 (configuration not stated)	Granule exo inh 71 | Granule exo CP1 inactive
Cc1ccc(NC(=O)CN(C)CC(=O)Nc2ccc(N3CCOCC3)cc2)cc1F	Granule exo inh 99 | Granule exo CP1 inactive
COC(=O)CNC(c1ccccc1)c1cc(Br)ccc1NC(=O)CCN1CCOCC1 (configuration not stated)	Granule exo inh 78 | Granule exo CP1 inactive
CCOC(=O)c1c(-c2ccccc2)csc1NC(=O)c1cccc(N2C(=O)CCC2=O)c1	Granule exo inh 86 | Granule exo CP1 inactive
NC(=O)CC[C@H](NC(=O)c1ccc(F)cc1)C(=O)OCC(=O)NCc1ccc(F)cc1	Granule exo inh 57 | Granule exo CP1 inactive
O=C1c2ccccc2C(O)(c2ccccc2)N1c1ccncc1 (configuration not stated)	none
CCOc1ccccc1N(CC(=O)Nc1ccccc1F)S(=O)(=O)c1ccccc1	Granule exo inh 57 | Granule exo CP1 inactive
Cc1ccnc(NC(=O)C2CCN(S(=O)(=O)c3ccc(C)c(C)c3)CC2)c1	Granule exo inh 65 | Granule exo CP1 inactive
c1ccc(CNCCC(Cc2ccccc2)c2ccco2)cc1 (configuration not stated)	Granule exo inh 72 | Granule exo CP1 inactive
COc1ccc(-c2n[nH]c(C)c2-c2cscn2)c(O)c1	none
O=C(NCc1ccco1)c1ccc2ccccc2n1	none
CCOC(=O)c1c(CN2CCN(CCO)CC2)n(-c2ccccc2)c2cc(Br)c(O)cc12	Granule exo inh 79 | Granule exo CP1 inactive
Cc1ccc(-c2nn(-c3ccccc3)cc2CNCc2ccccc2)cc1	Granule exo inh 70 | Granule exo CP1 92
Cc1ccc(OCCC(=O)Nc2cc(S(=O)(=O)N3CCOCC3)ccc2N2CCCC2)cc1	none (no result: NTR1 agonist)
Cc1cc(C)c2nc(N3C(=O)C(O)=C(C(=O)c4ccco4)C3c3ccco3)sc2c1 (configuration not stated)	none
CCOc1ccc(N(CC(=O)Nc2ccccc2OC)S(=O)(=O)c2ccccc2)cc1	Granule exo inh 65 | Granule exo CP1 inactive
Nc1cccnc1S(=O)(=O)c1ccccc1	none
CCC(=O)Nc1cc2[nH]c(=O)cc(C)c2cc1C	Granule exo inh 58 | Granule exo CP1 inactive
Nc1c(C(=O)NCc2ccc(F)cc2)c2nc3ccccc3nc2n1CCCN1CCOCC1	Granule exo inh 62 | Granule exo CP1 90

Screening data: PubChem BioAssay, several laboratories
